Source: the supplement of paper PMC10849652
Of roughly 8,800 targets only a part is listed; those with a hit were picked by preference. About 0.5% of all pairs of compound and target were hits.

Assays:
Test in all cases: log2 fold change, soluble protein after heating vs DMSO (PISA); higher = thermal stabilisation; K562 lysate, 10 uM; active = over 0.2 and 3.5 SD of the protein, either way, in both replicates (recomputed)
lapatinib = compound: CS(=O)(=O)CCNCc1ccc(-c2ccc3ncnc(Nc4ccc(OCc5cccc(F)c5)c(Cl)c4)c3c2)o1 [lapatinib]
Outline: (§1)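 A 30 min treatment with 10 μM compound was applied to crude K562 extract at 1 mg/mL protein in PBS pH 7.4 with 1 mM MgCl2. Heating for 3 min spanned 48°C-58°C, after which aliquots were pooled, adjusted to 0.5% NP-40 at 4°C and spun at 21,000xg for 90 min. TMTpro 16plex LC-MS/MS of the supernatant, with channel sums equalised, gave values recorded as log-two fold change in thermal stability against solvent controls, from duplicates.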

pictilisib = compound: CS(=O)(=O)N1CCN(Cc2cc3nc(-c4cccc5[nH]ncc45)nc(N4CCOCC4)c3s2)CC1 [pictilisib]
Outline: as §1

crizotinib = compound: C[C@@H](Oc1cc(-c2cnn(C3CCNCC3)c2)cnc1N)c1c(Cl)ccc(F)c1Cl [crizotinib]
Outline: as §1

[1] = compound: C[C@H](C1=CC=C(C=C1)C(=O)NC2=C3C=CNC3=NC=C2)N
Outline: as §1

gandotinib = compound: Cc1cc(Nc2cc(CN3CCOCC3)c3nc(C)c(Cc4ccc(Cl)cc4F)n3n2)n[nH]1 [gandotinib]
Outline: as §1

tozasertib = compound: Cc1cc(Nc2cc(N3CCN(C)CC3)nc(Sc3ccc(NC(=O)C4CC4)cc3)n2)n[nH]1 [tozasertib]
Outline: as §1

doramapimod = compound: Cc1ccc(-n2nc(C(C)(C)C)cc2NC(=O)Nc2ccc(OCCN3CCOCC3)c3ccccc23)cc1 [doramapimod]
Outline: as §1

bafetinib = compound: Cc1ccc(NC(=O)c2ccc(CN3CC[C@H](N(C)C)C3)c(C(F)(F)F)c2)cc1Nc1nccc(-c2cncnc2)n1 [bafetinib]
Outline: as §1

[2] = compound: Cc1cccc(CC(=O)N2CCc3c2ccc(-c2cn(C)c4ncnc(N)c24)c3F)n1
Outline: as §1

nilotinib = compound: Cc1cn(-c2cc(NC(=O)c3ccc(C)c(Nc4nccc(-c5cccnc5)n4)c3)cc(C(F)(F)F)c2)cn1 [nilotinib]
Outline: as §1

[3] = compound: Cc1nc(Nc2n[nH]c3c2CN(C(=O)N[C@H](CN(C)C)c2ccccc2)C3(C)C)c2sccc2n1
Outline: as §1

[4] = compound: Cc1ncc(-c2ccnc(Nc3ccc(S(C)(=O)=O)cc3)n2)n1C(C)C
Outline: as §1

quisinostat = compound: Cn1cc(CNCC2CCN(c3ncc(C(=O)NO)cn3)CC2)c2ccccc21 [quisinostat]
Outline: as §1

tipifarnib = compound: Cn1cncc1[C@@](N)(c1ccc(Cl)cc1)c1ccc2c(c1)c(-c1cccc(Cl)c1)cc(=O)n2C [tipifarnib]
Outline: as §1

[5] = compound: NC(=O)Nc1cc(-c2cccc(F)c2)sc1C(=O)N[C@H]1CCCNC1
Outline: as §1

[6] = compound: NC(=O)c1cnc(N[C@@H]2CCCC[C@@H]2N)nc1Nc1cccc(-n2nccn2)c1
Outline: as §1

[7] = compound: NC1(c2ccc(-c3nc4ccn5c(=O)[nH]nc5c4cc3-c3ccccc3)cc2)CCC1
Outline: as §1

duvelisib = compound: C[C@H](Nc1ncnc2nc[nH]c12)c1cc2cccc(Cl)c2c(=O)n1-c1ccccc1 [duvelisib]
Outline: as §1

dasatinib = compound: Cc1nc(Nc2ncc(C(=O)Nc3c(C)cccc3Cl)s2)cc(N2CCN(CCO)CC2)n1 [dasatinib]
Outline: as §1

[8] = compound: Cn1cc(-c2ccc3c(c2)CCN3C(=O)Cc2cccc(C(F)(F)F)c2)c2c(N)ncnc21
Outline: as §1

Measured: log2 fold change

TFPI (UniProt P10646)
active: [1] 0.625
inactive: lapatinib -0.035 | pictilisib 0.009 | crizotinib 0.036 | gandotinib -0.202 | tozasertib -0.01 | doramapimod 0.082 | bafetinib 0.149 | [2] -0.301 | nilotinib -0.076 | [3] 0.04 | [4] -0.035 | quisinostat -0.088 | tipifarnib -0.025 | [5] -0.067 | [6] 0.035 | [7] 0.02

UBN1 (UniProt Q9NPG3)
Chain of UniProt Q9NPG3 (Q9NPG3 whole entry, looked up): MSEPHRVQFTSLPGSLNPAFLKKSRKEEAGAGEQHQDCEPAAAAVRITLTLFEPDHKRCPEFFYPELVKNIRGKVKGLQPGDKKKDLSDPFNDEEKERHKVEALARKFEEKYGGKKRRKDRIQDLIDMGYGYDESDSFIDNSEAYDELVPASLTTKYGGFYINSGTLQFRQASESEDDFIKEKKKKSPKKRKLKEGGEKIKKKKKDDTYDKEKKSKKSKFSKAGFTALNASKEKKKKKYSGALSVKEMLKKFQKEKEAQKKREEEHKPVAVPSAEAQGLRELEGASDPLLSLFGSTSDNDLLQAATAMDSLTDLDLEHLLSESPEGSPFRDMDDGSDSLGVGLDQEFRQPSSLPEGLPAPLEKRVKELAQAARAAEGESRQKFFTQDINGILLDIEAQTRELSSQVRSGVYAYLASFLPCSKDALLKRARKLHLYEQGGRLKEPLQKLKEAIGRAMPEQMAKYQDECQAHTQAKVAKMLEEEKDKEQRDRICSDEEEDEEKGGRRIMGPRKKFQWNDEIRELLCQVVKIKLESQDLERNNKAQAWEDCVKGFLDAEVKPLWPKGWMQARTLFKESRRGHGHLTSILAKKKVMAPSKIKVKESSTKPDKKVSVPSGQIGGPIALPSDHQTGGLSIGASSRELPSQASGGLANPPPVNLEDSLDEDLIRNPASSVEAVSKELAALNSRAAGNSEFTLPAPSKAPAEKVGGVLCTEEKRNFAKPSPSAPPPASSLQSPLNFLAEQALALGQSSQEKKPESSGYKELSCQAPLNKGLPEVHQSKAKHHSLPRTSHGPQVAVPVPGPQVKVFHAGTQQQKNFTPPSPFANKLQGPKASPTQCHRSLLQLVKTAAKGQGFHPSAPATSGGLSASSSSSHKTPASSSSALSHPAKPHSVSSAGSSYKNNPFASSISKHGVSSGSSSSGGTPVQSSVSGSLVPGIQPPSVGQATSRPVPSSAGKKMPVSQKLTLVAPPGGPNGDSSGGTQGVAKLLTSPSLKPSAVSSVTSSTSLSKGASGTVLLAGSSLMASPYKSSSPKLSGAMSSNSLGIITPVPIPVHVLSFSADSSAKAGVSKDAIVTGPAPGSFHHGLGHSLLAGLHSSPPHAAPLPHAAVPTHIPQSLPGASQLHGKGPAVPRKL
inactive: lapatinib -0.187 | crizotinib -0.042 | [1] -0.057 | duvelisib -0.092 | gandotinib 0.215 | tozasertib 0.069 | doramapimod -0.256 | [2] 0.308 | dasatinib 0.208 | [8] 0.055 | quisinostat 0.114 | [5] -0.053 | [6] 0.001

TMEM167B (UniProt Q9NRX6)
Chain of UniProt Q9NRX6 (Q9NRX6 whole entry, looked up): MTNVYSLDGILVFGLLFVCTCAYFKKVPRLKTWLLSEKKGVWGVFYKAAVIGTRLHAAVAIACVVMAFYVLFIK
inactive: lapatinib -0.045 | pictilisib -0.034 | crizotinib 0.006 | gandotinib 0.133 | tozasertib -0.003 | doramapimod -0.083 | bafetinib -0.075 | [2] 0.128 | nilotinib 0.006 | [3] 0.031 | [4] 0.014 | quisinostat -0.016 | tipifarnib -0.013 | [5] 0.027 | [6] 0.005 | [7] -0.019
active: [1] -0.339

TCF4 (UniProt P15884)
Chain of UniProt P15884 (P15884 whole entry, looked up): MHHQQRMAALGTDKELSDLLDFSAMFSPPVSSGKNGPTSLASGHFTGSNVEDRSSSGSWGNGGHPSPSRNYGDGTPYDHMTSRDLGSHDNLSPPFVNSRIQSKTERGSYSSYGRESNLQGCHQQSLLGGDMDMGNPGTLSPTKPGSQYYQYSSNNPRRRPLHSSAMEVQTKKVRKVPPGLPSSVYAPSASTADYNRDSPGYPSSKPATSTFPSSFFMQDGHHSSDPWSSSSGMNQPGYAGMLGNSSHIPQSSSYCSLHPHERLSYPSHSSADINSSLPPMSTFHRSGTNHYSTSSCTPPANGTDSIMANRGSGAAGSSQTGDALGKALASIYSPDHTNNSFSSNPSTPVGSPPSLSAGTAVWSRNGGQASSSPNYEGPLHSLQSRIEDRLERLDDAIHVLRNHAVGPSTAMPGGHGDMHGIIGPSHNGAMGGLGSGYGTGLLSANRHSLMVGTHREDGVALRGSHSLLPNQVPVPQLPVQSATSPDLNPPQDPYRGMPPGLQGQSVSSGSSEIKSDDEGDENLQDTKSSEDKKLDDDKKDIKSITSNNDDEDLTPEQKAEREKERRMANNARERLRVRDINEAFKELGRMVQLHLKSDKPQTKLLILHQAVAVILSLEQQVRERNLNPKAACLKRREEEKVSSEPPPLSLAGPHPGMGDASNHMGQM
inactive: lapatinib -0.212 | crizotinib 0.128 | [1] 0.039 | duvelisib 0.039 | gandotinib -0.022 | tozasertib -0.044 | doramapimod -0.099 | [2] 0 | nilotinib -0.004 | [3] -0.139 | dasatinib 0.077 | [4] -0.057 | [8] 0.01 | quisinostat 0.161 | tipifarnib -0.147 | [5] 0.064 | [6] 0.016

TASP1 (UniProt Q9H6P5)
Chain of UniProt Q9H6P5 (Q9H6P5 whole entry, looked up): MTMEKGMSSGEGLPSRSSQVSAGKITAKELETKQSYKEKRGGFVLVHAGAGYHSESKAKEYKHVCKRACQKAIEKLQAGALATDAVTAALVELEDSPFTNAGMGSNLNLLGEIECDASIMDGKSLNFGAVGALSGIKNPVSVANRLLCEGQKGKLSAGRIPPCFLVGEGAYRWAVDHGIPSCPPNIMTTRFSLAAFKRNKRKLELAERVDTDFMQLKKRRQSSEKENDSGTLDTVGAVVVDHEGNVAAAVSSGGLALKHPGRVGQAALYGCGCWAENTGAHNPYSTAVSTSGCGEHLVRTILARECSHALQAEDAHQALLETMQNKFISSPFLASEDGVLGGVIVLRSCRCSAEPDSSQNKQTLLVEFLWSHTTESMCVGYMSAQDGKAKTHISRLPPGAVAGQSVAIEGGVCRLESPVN
inactive: lapatinib 0.009 | pictilisib -0.217 | crizotinib -0.086 | duvelisib 0 | tozasertib -0.002 | doramapimod 0.053 | bafetinib -0.235 | nilotinib -0.319 | [3] -0.062 | dasatinib -0.124 | [4] 0.077 | [8] -0.003 | quisinostat -0.094 | tipifarnib 0.089 | [5] 0.046 | [6] -0.053 | [7] -0.056

TNIK (UniProt C9J338)
active: [1] -0.443
inactive: lapatinib -0.042 | pictilisib -0.023 | crizotinib -0.075 | duvelisib 0.115 | gandotinib 0.344 | tozasertib 0.012 | doramapimod 0.005 | bafetinib -0.258 | [2] 0.344 | dasatinib -0.055 | [8] -0.043 | quisinostat -0.292 | [5] -0.043 | [6] 0.015 | [7] -0.068

TMEM14C (UniProt Q9P0S9)
Chain of UniProt Q9P0S9 (Q9P0S9 whole entry, looked up): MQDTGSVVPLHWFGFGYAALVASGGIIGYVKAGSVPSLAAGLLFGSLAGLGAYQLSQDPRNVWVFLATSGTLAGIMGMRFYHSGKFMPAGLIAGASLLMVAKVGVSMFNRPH
inactive: lapatinib 0.123 | pictilisib 0.162 | crizotinib -0.087 | duvelisib 0.016 | tozasertib -0.099 | doramapimod 0.002 | bafetinib -0.094 | nilotinib 0.065 | [3] -0.089 | dasatinib 0.031 | [4] 0.13 | [8] 0.029 | quisinostat -0.299 | tipifarnib -0.017 | [5] 0.029 | [6] -0.13 | [7] -0.07

TUBB6 (UniProt K7ES63)
inactive: lapatinib -0.1 | pictilisib 0.021 | crizotinib -0.277 | [1] -0.178 | gandotinib 0.042 | tozasertib 0.122 | doramapimod 0.2 | bafetinib -0.278 | [2] 0.253 | nilotinib -0.051 | [3] 0.112 | [4] -0.155 | quisinostat -0.267 | tipifarnib 0.08 | [5] 0.049 | [6] 0.08 | [7] -0.008

UBIAD1 (UniProt Q9Y5Z9)
inactive: lapatinib 0.031 | crizotinib -0.048 | [1] 0.036 | duvelisib -0.054 | gandotinib 0 | tozasertib -0.024 | doramapimod -0.014 | [2] 0.016 | nilotinib 0.14 | [3] -0.014 | dasatinib 0.117 | [4] 0.125 | [8] -0.014 | quisinostat 0.096 | tipifarnib 0.04 | [5] -0.019 | [6] -0.034 | [7] -0.027

TMEM161B (UniProt Q8NDZ6)
active: gandotinib -0.289 | nilotinib 0.419
inactive: lapatinib -0.057 | pictilisib -0.05 | crizotinib 0.007 | [1] 0.009 | tozasertib 0.009 | doramapimod -0.03 | bafetinib 0.007 | [2] 0.077 | [3] -0.014 | [4] 0.053 | quisinostat -0.07 | tipifarnib -0.117 | [5] 0.046 | [6] -0.005 | [7] -0.064

TNIK isoform 5 (UniProt Q9UKE5)
Chain of UniProt Q9UKE5 (Q9UKE5 whole entry, looked up): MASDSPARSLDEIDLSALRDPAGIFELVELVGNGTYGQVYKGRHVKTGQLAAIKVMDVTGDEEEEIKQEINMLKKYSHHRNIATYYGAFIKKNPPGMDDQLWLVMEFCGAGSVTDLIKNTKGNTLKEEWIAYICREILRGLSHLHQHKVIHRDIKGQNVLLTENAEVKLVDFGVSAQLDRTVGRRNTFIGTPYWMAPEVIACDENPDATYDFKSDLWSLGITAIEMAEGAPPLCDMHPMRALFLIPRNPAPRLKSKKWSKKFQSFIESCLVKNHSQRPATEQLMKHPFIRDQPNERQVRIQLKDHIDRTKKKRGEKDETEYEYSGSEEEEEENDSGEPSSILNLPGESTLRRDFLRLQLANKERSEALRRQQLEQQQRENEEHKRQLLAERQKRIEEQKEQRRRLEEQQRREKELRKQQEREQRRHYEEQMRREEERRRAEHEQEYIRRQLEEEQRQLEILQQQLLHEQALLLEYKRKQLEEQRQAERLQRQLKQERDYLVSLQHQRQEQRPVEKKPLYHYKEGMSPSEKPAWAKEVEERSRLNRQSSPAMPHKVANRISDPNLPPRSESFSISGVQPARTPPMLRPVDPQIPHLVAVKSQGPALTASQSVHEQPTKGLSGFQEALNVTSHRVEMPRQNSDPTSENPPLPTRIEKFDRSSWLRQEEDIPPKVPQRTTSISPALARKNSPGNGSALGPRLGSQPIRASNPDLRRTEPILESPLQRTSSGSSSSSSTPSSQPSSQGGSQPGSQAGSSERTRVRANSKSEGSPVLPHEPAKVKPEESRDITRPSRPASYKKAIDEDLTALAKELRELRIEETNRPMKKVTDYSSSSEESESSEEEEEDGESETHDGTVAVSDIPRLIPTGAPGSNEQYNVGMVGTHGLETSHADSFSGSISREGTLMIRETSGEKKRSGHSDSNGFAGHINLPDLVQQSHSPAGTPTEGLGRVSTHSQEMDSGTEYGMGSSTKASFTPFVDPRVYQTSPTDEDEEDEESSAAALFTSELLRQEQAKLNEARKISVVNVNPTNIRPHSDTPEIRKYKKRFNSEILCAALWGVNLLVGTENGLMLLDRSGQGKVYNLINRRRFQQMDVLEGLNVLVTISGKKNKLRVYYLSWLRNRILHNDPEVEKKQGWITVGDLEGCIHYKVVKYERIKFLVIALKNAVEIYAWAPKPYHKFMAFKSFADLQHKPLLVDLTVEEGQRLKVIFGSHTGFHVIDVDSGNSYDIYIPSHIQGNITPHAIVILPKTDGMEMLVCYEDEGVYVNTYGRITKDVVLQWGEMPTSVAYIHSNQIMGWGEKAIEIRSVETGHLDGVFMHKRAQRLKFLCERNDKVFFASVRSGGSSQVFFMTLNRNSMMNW
active: [5] 0.539
inactive: lapatinib -0.098 | pictilisib 0.046 | crizotinib -0.035 | [1] 0.051 | duvelisib 0.009 | gandotinib 0.025 | doramapimod 0.311 | bafetinib -0.055 | [2] -0.02 | dasatinib 0.187 | [8] 0.019 | quisinostat -0.218 | [6] 0.019

TMEM97 (UniProt Q5BJF2)
inactive: lapatinib -0.052 | pictilisib -0.004 | crizotinib 0.113 | duvelisib 0.014 | gandotinib 0.17 | tozasertib -0.013 | doramapimod -0.127 | bafetinib -0.015 | [2] 0.12 | nilotinib 0.098 | [3] 0.053 | dasatinib 0.018 | [4] 0.124 | [8] -0.005 | quisinostat 0.046 | tipifarnib 0.057 | [5] 0.011 | [6] -0.034 | [7] 0.023
active: [1] -0.277

UCHL5 (UniProt Q5LJA9)
inactive: lapatinib 0.027 | pictilisib 0.001 | crizotinib -0.036 | [1] -0.07 | duvelisib 0.082 | gandotinib -0.074 | tozasertib 0.003 | doramapimod 0.067 | bafetinib -0.07 | [2] -0.156 | dasatinib -0.214 | [8] -0.075 | quisinostat -0.186 | [5] -0.024 | [6] 0.009 | [7] 0.006

TXNRD2 isoform 3 (UniProt Q9NNW7)
inactive: [7] -0.228

TMC1 (UniProt Q8TDI8)
Chain of UniProt Q8TDI8 (Q8TDI8 whole entry, looked up): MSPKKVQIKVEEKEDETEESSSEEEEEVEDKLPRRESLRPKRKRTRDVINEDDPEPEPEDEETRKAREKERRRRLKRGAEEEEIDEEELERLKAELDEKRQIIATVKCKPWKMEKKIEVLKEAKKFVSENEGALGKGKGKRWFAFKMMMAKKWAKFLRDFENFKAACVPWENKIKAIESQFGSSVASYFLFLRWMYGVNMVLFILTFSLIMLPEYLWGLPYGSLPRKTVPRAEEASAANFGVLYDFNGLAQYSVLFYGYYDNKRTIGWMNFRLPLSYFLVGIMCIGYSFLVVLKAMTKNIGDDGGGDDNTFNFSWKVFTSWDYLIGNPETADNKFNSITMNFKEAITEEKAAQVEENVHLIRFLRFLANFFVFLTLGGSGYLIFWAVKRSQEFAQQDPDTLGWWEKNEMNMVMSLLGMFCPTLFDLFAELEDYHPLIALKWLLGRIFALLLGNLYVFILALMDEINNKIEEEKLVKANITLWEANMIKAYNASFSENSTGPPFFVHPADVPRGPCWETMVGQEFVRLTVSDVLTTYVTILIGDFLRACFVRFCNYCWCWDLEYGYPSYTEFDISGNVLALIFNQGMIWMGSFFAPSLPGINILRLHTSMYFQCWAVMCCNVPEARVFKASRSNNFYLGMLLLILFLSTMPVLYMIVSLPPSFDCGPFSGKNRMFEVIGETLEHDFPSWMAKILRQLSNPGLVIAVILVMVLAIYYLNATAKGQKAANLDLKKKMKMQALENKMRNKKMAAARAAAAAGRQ
inactive: lapatinib -0.134 | crizotinib -0.262 | tozasertib 0.074 | doramapimod 0.252 | nilotinib -0.073 | [3] -0.049 | [4] -0.28 | tipifarnib 0.015 | [5] -0.058 | [6] -0.006 | [7] 0
active: quisinostat -0.552

UBAP2 (UniProt Q5JV08)
inactive: nilotinib -0.211 | [3] 0.172 | [4] 0.104 | tipifarnib 0.133

TEDC1 (UniProt Q86SX3)
Chain of UniProt Q86SX3 (Q86SX3 whole entry, looked up): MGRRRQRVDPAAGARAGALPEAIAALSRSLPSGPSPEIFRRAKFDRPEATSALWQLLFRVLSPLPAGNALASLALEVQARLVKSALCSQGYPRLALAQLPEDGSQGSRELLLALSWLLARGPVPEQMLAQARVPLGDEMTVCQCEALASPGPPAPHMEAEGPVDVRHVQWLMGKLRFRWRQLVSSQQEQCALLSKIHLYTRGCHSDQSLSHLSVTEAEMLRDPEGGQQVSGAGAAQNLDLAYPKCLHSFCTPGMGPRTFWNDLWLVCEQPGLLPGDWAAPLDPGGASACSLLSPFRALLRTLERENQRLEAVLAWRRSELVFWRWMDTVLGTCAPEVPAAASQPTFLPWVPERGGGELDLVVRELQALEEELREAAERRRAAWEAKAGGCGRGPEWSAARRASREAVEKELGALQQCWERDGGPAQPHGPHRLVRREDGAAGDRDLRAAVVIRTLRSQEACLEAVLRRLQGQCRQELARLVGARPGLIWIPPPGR
inactive: lapatinib -0.064 | crizotinib -0.078 | duvelisib 0.159 | tozasertib -0.103 | doramapimod 0.009 | nilotinib 0.015 | [3] -0.016 | dasatinib 0.087 | [4] -0.038 | [8] 0.05 | quisinostat 0.161 | tipifarnib -0.049 | [5] -0.074 | [6] 0.104 | [7] -0.022

TRAF7 (UniProt Q6Q0C0)
inactive: crizotinib -0.01 | [1] -0.241 | duvelisib -0.029 | gandotinib -0.128 | tozasertib 0.124 | doramapimod 0.122 | [2] 0.127 | nilotinib 0.16 | [3] 0.027 | dasatinib -0.005 | [4] 0.154 | [8] 0.163 | quisinostat -0.035 | tipifarnib -0.1 | [5] -0.033

TJP1 (UniProt G3V1L9)
inactive: pictilisib 0.157 | crizotinib 0.068 | [1] 0.027 | duvelisib -0.042 | gandotinib 0.071 | doramapimod -0.209 | bafetinib -0.047 | [2] 0.059 | nilotinib 0.093 | [3] 0.051 | dasatinib 0.083 | [4] 0.11 | [8] -0.139 | quisinostat 0.137 | tipifarnib -0.078 | [5] 0.022 | [7] -0.08
